# Laboratory results published in PubChem BioAssay AID2763 (National Center for Advancing Translational Sciences (NCATS), 2010).
# Results filed as inconclusive are left out. A call without a number means that no potency is given here. Activity calls are given as the source filed them. Calls follow the shape of the dose curve; as a rule, active = well fitted inhibition curve with a large enough effect; inconclusive = small, poorly fitted or top-dose-only effect, or effect the other way; inactive = no such curve, though single readings can be large or run the other way.
# Assay: Concentration response confirmation VP16 counterscreen for inhibitors of ROR gamma transcriptional activity; also: nearly all actives have a fitted effect of over 70% in size
# Details: Drosophila S2 Gal4-VP16 UAS-luciferase, luminescence, 20 h; series mostly up to 46.1 µM
# Procedure, shortened: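 Drosophila Schneider cells stably carrying Gal4-VP16 under metallothionein promoter plus UAS-Photinus luciferase. Compound preincubated 1 hr, then 700 uM copper sulfate induction for 20 hr at ambient temperature; luminescence read.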
# Potency is read from the fitted curve at half-maximal effect.
row,Compound,Potency
1,O=C(COc1ccccc1Cl)NCCCN1CCOCC1,inactive
2,O=C(CCCN1C(=O)/C(=C/c2ccccc2Cl)SC1=S)NNC(=O)c1ccc(Cl)cc1Cl,4.45 µM (active)
3,CN1CCN(C(=O)CCN2C(=O)/C(=C\c3ccccc3F)SC2=S)CC1,inactive
4,Cc1cc(C)c2[nH]c(C(=O)Nc3ccc4c(c3)OCO4)cc2c1,inactive
5,COc1ccc(-n2ncc(Cl)c(Cl)c2=O)cc1,19.9 µM (active)
6,Cc1cccc(-c2nc3cc(NC(=O)C4CCCO4)ccc3o2)c1 (stereo unspecified),2.5 µM (active)
7,Cc1ccc(-c2n[nH]c(=S)n2/N=C/C=C\c2ccccc2[N+](=O)[O-])cc1,inactive
8,CC1Oc2ccccc2N(CC(=O)NCCN2CCOCC2)C1=O (stereo unspecified),inactive
9,CCOC(=O)c1oc2cccc(OCC(O)CNC(C)C)c2c1C (stereo unspecified),inactive
10,O=C1CC(c2ccc(F)cc2)CC(O)=C1C1NCCc2ccccc21 (stereo unspecified),inactive
11,O=C1NC2=C(C(=O)CCC2)C(c2ccccc2)N1 (stereo unspecified),inactive
12,COc1ccc2nc(NC(=O)c3sc4nc(C)cc(C)c4c3N)sc2c1,0.0791 µM (active)
13,O=C1c2ccccc2C(=O)c2c1ccc1c(=O)n(C3CCCCC3)[nH]c21,inactive
14,CCOC(=O)c1sc(NC(=O)c2sc(C)nc2C)nc1C,inactive
15,COc1ccc(CNC(=O)COC(=O)C2CC3C=CC2C3)cc1 (stereo unspecified),inactive
16,Cc1ccc(S(=O)(=O)NCc2ccncc2)c(C)c1C,3.97 µM (active)
17,CCN(CC)c1ccc2cc(-c3nc4ccccc4[nH]3)c(=O)oc2c1,9.96 µM (active)
18,O=c1oc2c3c(nn2c2ccccc12)CCCC3,inactive

row,Compound,Potency
1,O=C(CCCN1C(=O)/C(=C/c2ccccc2Cl)SC1=S)Nc1cccnc1,14.1 µM (active)
2,CC(=O)c1cccc(N(CC(=O)Nc2ccccc2C(=O)N2CCCC2)S(C)(=O)=O)c1,inactive
3,Cc1ccc(OCCn2cc(C(=S)N3CCCC3)c3ccccc32)cc1C,25 µM (active)
4,CCC(C)NC(=O)CSc1nnc(-c2cc(-c3ccc(C)cc3)nc3ccccc23)n1N (stereo unspecified),inactive
5,Cn1nccc1C(=O)NC1CCCc2c1cnn2-c1ccc(F)cc1F (stereo unspecified),1.58 µM (active)
6,COc1cc(C2c3cc4c(cc3C(OC3OC5COC(c6cccs6)OC5C(O)C3O)C3COC(=O)C23)OCO4)cc(OC)c1O (stereo unspecified),25 µM (active)
7,COc1ccc(-c2nnc(-c3ccc(N(C)C)cc3)o2)cc1,inactive
8,O=C(CN1CCCCCC1)Nc1ccc(S(=O)(=O)N2CCOCC2)cc1,inactive
9,Cc1ccccc1NC(=O)CCN1CCN(C)CC1,inactive
10,CN(Cc1ccccc1)c1ncnc2ccc(Br)cc12,inactive
11,CCCCn1c(CN2CCN(c3ccccc3)CC2)nc2c1c(=O)n(C)c(=O)n2C,8.88 µM (active)
12,COc1ccc2[nH]c(C)c(CCN(Cc3cccs3)C(=S)Nc3ccccc3OC)c2c1,inactive
13,O=C(c1cc(-c2ccc(Cl)cc2)n[nH]1)N1CCc2ccccc2C1,inactive
14,CCOC(=O)[C@@H]1[C@H]2COc3ccc(Br)cc3[C@@H]2N2C(=O)N(c3ccccc3)C(=O)[C@@]12C,inactive
15,Cc1cc(C)nc(-n2nc(C)cc2NC(=O)c2ccc(F)cc2F)n1,2.81 µM (active)
16,Cc1cc(Br)c2nc3c(c(C(=O)O)c2c1)CCCCC3,inactive
17,CC(C)CC(=O)NS(=O)(=O)c1ccc(N)cc1,inactive
18,COc1ccc(-c2cc(-c3nnc(COC(=O)c4ccncc4)o3)c3ccccc3n2)cc1OC,inactive
